Screening results deposited in PubChem BioAssay by National Center for Advancing Translational Sciences (NCATS).
Most compounds without a hit are left out; they make up all but 2.6% or so of the library.
KCNH2 WT inh: KCNH2 (human, wildtype) channel inhibition; Q12809; U2OS, BacMam KCNH2, thallium flux FluxOr; active compounds read low; activity change, % at 1.84 µM; 0.37% of 340,000 active;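 active = maximum activity change below -70%; inconclusive = maximum activity change between -70% and -50%; inactive = maximum activity change above -50%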; note: % is set by controls: 0 for no effect and ±100 for the full control effect
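U2OS cells transduced with wild-type KCNH2 virus are loaded with FluxOr dye for 45 min, and thallium flux is measured in kinetic reads before and after stimulation buffer. Rate constants are normalized to DMSO controls.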
KCNH2 3.1 inh: blocks the human KCNH2 3.1 channel isoform; U2OS KCNH2 3.1, thallium flux FluxOr; active compounds read low; activity change, % (tested at about 1.8 µM); 0.95% of 340,000 active; AID 720553;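 active = maximum activity change below -70%; inconclusive = maximum activity change from -70% to -50%; inactive = maximum activity change above -50%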;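 note: thallium influx rate constant from kinetic fluorescence after stimulation buffer; % is set by controls: 0 for no effect and ±100 for the full control effect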
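Channel expression came from 3.1 mutant virus (1.77 x 10^8 /mL) applied to suspended U2OS cells for 4 h. Flux was tracked with FluxOr dye plus Red40 quencher, and kinetic rate constants normalized to controls.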
TRPV1 potentiator: human TRPV1 potentiation | 0.02% of 320,000 active | TRPV1-expressing cells, Fluo-8 calcium influx, capsaicin EC20 potentiation | Q8NER1 | AID 540277 | potentiation, % at 8.33 µM; in the data active = potentiation above about 80%; inconclusive = between about 30% and that limit; note: 0% is about no effect
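Fluo-8 calcium influx in TRPV1-expressing cells, kinetic read (ex 480/em 520 nm). Compound added and read 3 min for agonist activity, followed by capsaicin at EC20 final and 2 min further read for enhancement.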
ClpP mod: qHTS Assay for Activators of ClpP. ATP-dependent Clp protease proteolytic subunit (Bacillus subtilis (strain 168)), P80244. purified B. subtilis ClpP, FRET peptide cleavage, 20 min. Potency, µM (doses to about 57.5 µM), inactives show top-dose activity change, negative = active. 1.9% of 340,000 active. AID 651965, 2013; active = well fitted falling curve with a large enough effect; inconclusive = small, poorly fitted or top-dose-only effect; inactive = no such curve, though single readings can be large or run the other way; note: potency is the fitted concentration of half-maximal effect; the source files actives as falling curves though it sought activators and does not explain the sign; nearly all actives have a fitted effect of over 65% in size
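Purified B. subtilis ClpP, 10 microg/mL final in Tris/HCl pH8 with KCl, BSA, glycerol and Tween-20, cleaved an Abz/nitrotyrosine-quenched decapeptide. Fluorescence (ex 320, em 430) was read at 0 and 20 min at room temperature. Delta was normalized to 5.8 microM ADEP and DMSO/no-enzyme controls.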
TRPV1 agonist: activates the human vanilloid receptor TRPV1. activation, % at 8.33 µM. AID 540275. 0.19% of 320,000 active. TRPV1-expressing cells, Fluo-8 calcium influx, agonist mode. Q8NER1; in the data active = activation above about 80%; inconclusive = between about 30% and that limit; note: 0% is about no effect
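Cells expressing TRPV1 were dye-loaded with Fluo-8 and read kinetically: 10 s baseline, 3 min after compound (agonist portion), then 2 min after EC20 capsaicin (allosteric enhancer portion). Calcium-bound dye fluorescence at 480/520 nm.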
p53 reactivation: mutant p53 re-activation in reporter cells; 0.063% of 320,000 active; H1299 p53-A138V BP100-luciferase reporter, luminescence, 24 h; Potency, µM (top dose mostly 92.2 µM), for the others: at the highest dose activity change, positive = activation, most hits filed as activators; AID 504706; active = well fitted activation curve with a large enough effect; inconclusive = small, poorly fitted or top-dose-only effect; inactive = no such curve, though single readings can be large or run the other way; note: potency is the fitted concentration of half-maximal effect; % of control where 0% means no effect; nearly all actives have a fitted effect of over 45% in size
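H1299 (p53-null), stable ts p53-A138V + BP100-Luc; 1000 cells/well, Opti-MEM/10% FBS; cpd 4 pt, 1:5; 24 h, 37 deg C, 5% CO2; detection reagent 10 min RT; luminescence.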
The depositor's hits bear a star; i = inactive; ? = inconclusive; . = no result shown.

SMILES | KCNH2 WT inh | KCNH2 3.1 inh | TRPV1 potentiator | ClpP mod | TRPV1 agonist | p53 reactivation
COc1cccc(/C=N/NC(=O)c2nc(-c3ccccc3)cc(-c3ccccc3)n2)c1 | -11 | -78* | 0 | -28% | -4 | 5%
COc1cc(OC)c(-c2c3cc(O)c(=O)cc-3oc3cc(O)c(O)cc23)cc1OC | -20 | -1 | -13 | -5% | 104* | -11%
CC(CCN1C(Nc2ccccc2)=NC[C@@H]1Cc1ccccc1)c1ccccc1 (some centres not stated) | -2 | -82* | 17 | -1% | 16 | .
c1ccc(CNc2ncnc3c2cnn3-c2ccccc2)cc1 | -5 | -7 | 5 | ? | 6 | 17%
O=C(Cn1cc(Cl)ccc1=O)c1ccc(Cl)cc1 | -134* | . | -4 | . | 8 | 27%
COc1ccccc1-c1nnc(-c2ccc(C)cc2)o1 | 4 | -2 | . | . | . | .
COc1ccc(C2c3c(n(C)c4ccccc34)C(=O)N2CC(=O)Nc2ccc(Cl)cc2)cc1 (configuration not stated) | . | . | . | 18µM* | . | .
Fc1ccc(-c2[nH]ncc2CN2CCN(c3ccc(F)cc3)CC2)cc1 | 31 | -19 | . | . | . | -1%
CN(CC(=O)Nc1cccc(F)c1)C(=O)CCN1C(=O)C2CC=CCC2C1=O (configuration not stated) | -4 | 9 | -4 | -2% | 2 | 0%
COc1cccc(-c2nnc(-c3ccc4ccccc4c3)o2)c1 | 15 | . | . | 14µM* | . | .
CCCN(C(=O)c1cc2c(s1)-c1ccccc1OC2)c1ccccc1F | . | . | . | 4% | . | .
CN1C2CCC1CC(NS(=O)(=O)c1cc(Cl)c(Cl)cc1Cl)C2 (configuration not stated) | 26 | 17 | 6 | 35µM* | -1 | ?
O=[N+]([O-])c1ccc(NNC(=S)Nc2ccc(F)cc2)cc1 | -3 | -11 | 7 | -1% | -2 | 28µM*
O=C(O)COn1c(-c2ccccc2)nc2ccc(Cl)cc21 | i | 14 | 7 | . | -2 | -2%
COc1ccc(CCNc2oc(-c3ccco3)nc2C#N)cc1 | -2 | 5 | -6 | 28µM* | 12 | 4%
CCN(CC)C(=O)CSc1nc(N)c(C#N)c(-c2cccs2)c1C#N | 12 | -6 | -2 | ? | 7 | -7%
COC(=O)/C=C/c1ccccc1S(=O)(=O)NC(C)C | . | . | . | 1% | . | .
CC1CCN(c2nc3c(S(=O)(=O)c4cccc(Cl)c4)nnn3c3ccsc23)CC1 | . | . | . | 22µM* | . | .
CCN(CC)C(=O)c1ccc2nc(-c3ccccc3)c(-c3ccccc3)nc2c1 | 1 | 12 | -8 | 25µM* | 23 | -5%
COc1cc(-c2nnc(-c3cc(OC)c(OC)c(OC)c3)o2)cc(OC)c1OC | 10 | 7 | 0 | 25µM* | 0 | -6%
CCCCn1c(-c2ccc(Cl)cc2)nc2c(=O)n(C)c(=O)[nH]c21 | -15 | 37 | . | 11µM* | . | ?
C=C1C=C(C(F)F)n2ncc(C(=O)NCc3ccc(OC)c(OC)c3)c2N1 | . | . | . | -1% | . | .
COc1ccc(OC)c(NC(=O)C(C)n2nc(C)c3c(C)n(-c4ccccc4)nc3c2=O)c1 (configuration not stated) | . | . | . | 2% | . | .
O=C(NCc1ccc(F)cc1)c1cc2c(=O)n3ccccc3nc2s1 | . | . | . | 4% | . | .
Cc1cccn2c(=O)c3cc(C(=O)NCCN4CCOCC4)c(=N)n(CCCN4CCOCC4)c3nc12 | 5 | -5 | 3 | . | 0 | -3%
SMILES | KCNH2 WT inh | KCNH2 3.1 inh | TRPV1 potentiator | ClpP mod | TRPV1 agonist | p53 reactivation
COc1ccc(NC(=O)c2[nH]nc3c2CSc2ccccc2-3)c(OC)c1 | . | . | . | 4% | . | .
O=C(NCCN1CCN(c2cccc(Cl)c2)CC1)Nc1ccccc1 | 31 | 2 | -13 | -4% | ? | -3%
O=C(COc1ccccc1C(=O)Nc1ccccc1)Nc1ccccc1-c1ccccc1 | . | . | . | -27% | . | .
COc1ccccc1/C=C/C=c1\sc2nc(=O)c(Cc3ccccc3)nn2c1=O | -140* | -163* | -13 | 1% | 5 | -1%
O=C(NC1CC1)c1ccc(Cn2c(SCc3ccccc3F)nc3cccnc32)cc1 | . | . | . | 5% | . | .
Cc1ccc2[nH]c(=O)c3cc(C(=O)NCCCN4CCC(C)CC4)sc3c2c1 | . | . | . | 13µM* | . | .
COCCNC(=O)Cc1c(C)c2c(cc(C)c3c(C(C)(C)C)coc32)oc1=O | 11 | 1 | 18 | 14µM* | ? | 9%
Cc1cccc(OC(=O)CSc2nnc(-c3cccs3)o2)c1C | . | . | . | 87% | . | .
COc1ccccc1CC(=O)NC1CC1 | -1 | -6 | 0 | 0% | 1 | 2%
Cc1ccc(-c2nnc3c(C(F)(F)F)nc4ccccc4n23)cc1 | -6 | -4 | 4 | 13µM* | 0 | 9%
Cc1cc2c(cc1S(=O)(=O)CCC(=O)N1CCC(C)CC1)OCC(=O)N2 | . | . | . | 0% | . | .
Cc1cccc2c(N)c3c(nc12)N(C)CC3 | 7 | -2 | -7 | 5% | 3 | 1%
CCCCCCSc1ccc(-c2nc3ccc(C)cn3c2NCc2ccccc2)cc1OC | -20 | -91* | 24 | 3% | ? | 18%
CCN1CCN(Cc2c(O)ccc3c(=O)c(-c4ccc(OC)c(OC)c4)c(C)oc23)CC1 | -7 | 10 | 6 | 28µM* | -3 | -1%
COc1ccc(-c2nc(C#N)c(NCCc3ccccc3)o2)cc1OC | 15 | -16 | 0 | 6.3µM* | -5 | ?
COc1ccc(C(=O)N2CCCc3ccccc32)cc1 | -14 | 1 | -1 | -3% | 2 | 26%
CCc1cc(SC#N)cc(C)c1NC(=O)CCl | 4 | -26 | -3 | -4% | -1 | -19%
Cc1ccccc1NS(=O)(=O)c1ccc(OCC(=O)N2CCCC2)cc1 | -12 | -5 | -11 | 28µM* | 10 | -1%
COc1ccc(NC(=O)c2cc3nc(-c4ccc(Cl)c(Cl)c4)cc(C(F)(F)F)n3n2)c(OC)c1 | . | . | . | -3% | . | .
Cc1cccc(NC(=O)CSc2nc3c(oc4ccccc43)c(=O)n2-c2ccccc2)c1C | . | . | . | -7% | . | .
COc1ccc(C(=O)Nc2cc3c(cc2N2CCCC2)n(C)c(=O)c(=O)n3C)cc1OC | . | . | . | 32µM* | . | .
CCCN1C(=O)/C(=C\C=C2/Sc3ccccc3N2CCO)SC1=S | -21 | -81* | 3 | . | 6 | -5%
O=C(Cn1nc(-c2ccccc2)ccc1=O)NCc1ccc(F)cc1Cl | . | . | . | -14% | . | .
Cc1cc(C(=O)Nc2sc3c(c2C#N)CCC(C)C3)cs1 (configuration not stated) | -4 | 26 | 1 | 25µM* | ? | 25%
CS(=O)(=O)Nc1ccccc1C(=O)NC1CC2CCC1C2 (configuration not stated) | 5 | -3 | -6 | 35µM* | 5 | -8%
